# In PubChem BioAssay (NCI):
# About 83,000 compounds went through this panel and 20% of them were active in at least one assay; those are over-represented in the sample as a whole.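 Assay: single dose, 48 h. Readout: percent growth (0 = no net growth; negative = cell death). Active: <10.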 A number with no mark means an inactive call. Activity calls are given as the source filed them.
# Assays:
# Experiment in all cases: NCI-60 one-dose screen, 48 h (100 = growth as untreated, 0 = no growth, -100 = all killed)
# Settings in all cases: 10 µM
# NCI-H23 lung = system: NCI-H23 lung
# NCI-H226 lung = system: NCI-H226 lung
# NCI-H322M lung = system: NCI-H322M lung
# HOP-62 NSCLC = system: HOP-62 NSCLC
# NCI-H460 lung = system: NCI-H460 lung
# HOP-92 NSCLC = system: HOP-92 NSCLC
# NCI-H522 lung = system: NCI-H522 lung
# A549/ATCC NSCLC = system: A549/ATCC NSCLC
# 786-0 renal = system: 786-0 renal
# COLO 205 colon = system: COLO 205 colon
# DU-145 prostate = system: DU-145 prostate
# MALME-3M melanoma = system: MALME-3M melanoma
# MDA-MB-231 breast = system: MDA-MB-231 breast
# RXF 393 renal = system: RXF 393 renal
# SF-268 CNS = system: SF-268 CNS
# SF-295 CNS = system: SF-295 CNS
# SF-539 CNS = system: SF-539 CNS
# UACC-257 melanoma = system: UACC-257 melanoma
# M14 melanoma = system: M14 melanoma
Structure (SMILES),growth (NCI-H23 lung),growth (NCI-H226 lung),growth (NCI-H322M lung),growth (HOP-62 NSCLC),growth (NCI-H460 lung),growth (HOP-92 NSCLC),growth (NCI-H522 lung),growth (A549/ATCC NSCLC),growth (786-0 renal),growth (COLO 205 colon),growth (DU-145 prostate),growth (MALME-3M melanoma),growth (MDA-MB-231 breast),growth (RXF 393 renal),growth (SF-268 CNS),growth (SF-295 CNS),growth (SF-539 CNS),growth (UACC-257 melanoma),growth (M14 melanoma)
CN1CCN(c2ccc(Nc3nc(NCCCNC(=O)C4CCCCC4)c4sccc4n3)cc2)CC1,60.3%,81.6%,70%,72.4%,52.9%,25.4%,79.4%,59.5%,3.18% (active),68.8%,67.5%,-97.1% (active),39%,-36% (active),62.2%,38.4%,-77.9% (active),-30.7% (active),-8.5% (active)
CC(=C(c1ccc(OCCN2CCCCCC2)cc1)c1ccc(OCCN2CCCCCC2)cc1)c1ccc(Cl)cc1,-96% (active),-89.8% (active),-100% (active),-96.8% (active),-54.1% (active),-74.3% (active),-92.7% (active),-98.4% (active),-75.7% (active),-93% (active),-96.1% (active),-98.9% (active),-98.8% (active),-99.4% (active),-84.9% (active),-80.6% (active),-100% (active),-96.3% (active),-57.9% (active)
Cc1ccc(-c2nc3ccc(C(=O)N=Nc4c(O)[nH]c5ccc(Cl)cc45)cc3[nH]2)cc1,-83.8% (active),-17.6% (active),3.76% (active),-73.7% (active),4.47% (active),-35.8% (active),-81.3% (active),28%,-42.9% (active),3.66% (active),6.16% (active),-28.7% (active),-73% (active),-68% (active),-33.4% (active),10.1%,33.2%,81.7%,6.09% (active)
CCC(C)S(=O)(=O)c1oc(-c2ccc(C)cc2)nc1S(=O)(=O)c1ccccc1 (configuration not stated),-86.8% (active),-10.3% (active),65.1%,28.7%,-13.9% (active),-74.6% (active),-98.7% (active),35.9%,-48.8% (active),-85.5% (active),-89.6% (active),-96.4% (active),-88.1% (active),-98% (active),-49.1% (active),46.9%,-100% (active),-89.5% (active),-42% (active)
O=C(Nc1ccc(OCc2ccccc2)cc1)Nc1ccc(Cl)c(C(F)(F)F)c1,-5.44% (active),-27.7% (active),7% (active),5.97% (active),3.69% (active),-38.7% (active),-20.3% (active),5.97% (active),17.9%,-72.7% (active),13%,-30.8% (active),-20% (active),-3.2% (active),14.9%,-26.5% (active),-46.9% (active),-20.7% (active),19.3%
CN(C)c1cccc2c(S(=O)(=O)Nc3cccc(-c4csc(NC(=O)CCCCCN5CCN(c6cc7c(cc6F)C(=O)N(C6CCC(=O)NC6=O)C7=O)CC5)n4)c3)cccc12 (configuration not stated),60.2%,72.7%,106%,88.5%,91.4%,56.6%,85.6%,90.3%,86.1%,104%,97.2%,87.1%,98%,89.7%,91.4%,91.8%,78.5%,82%,97.3%
CCN1CCN(c2ccc(NC(=O)Nc3ccc(-c4cc(C(=O)NC(C)C)c5ncccc5n4)cc3)cc2C(F)(F)F)CC1,-86.3% (active),-81.2% (active),-66% (active),-87.8% (active),-40.5% (active),-77.2% (active),-86.3% (active),-87.6% (active),-93.6% (active),-78.2% (active),-54.9% (active),-97.5% (active),-91.9% (active),-96% (active),-16.3% (active),-92.4% (active),-98.9% (active),-95.6% (active),-88.4% (active)
CCCCCc1ccc(S(=O)(=O)Nc2cc(-c3csc(N(C)C(C)=O)n3)ccc2N2CCN(C)CC2)cc1,44.3%,37.4%,63.6%,54.2%,23.6%,-12.9% (active),32.8%,57.7%,8.85% (active),-65.6% (active),70.5%,-57.1% (active),-2.21% (active),-73.8% (active),73.2%,-10.1% (active),-58.7% (active),-21.8% (active),28.3%
